Several values for one entry are separate records, joined by “and”; a condition that tells them apart may be missing. Identical values can stand only once. Inconclusive results are not listed. A structure can be active in one record and inactive in another. Activity calls are given as the source filed them. Unless noted, the call rests on the fitted dose curve; in most records, active means well fitted curve in the direction sought with a large enough effect in the repeat runs; inconclusive means weak or mixed curves; inactive means no such curve, though single readings can be large; an effect the other way counts as inactive or inconclusive.
How the values were obtained:
[1] = qHTS assay to identify small molecule agonists of the hypoxia (HIF-1) signaling pathway - cell viability counter screen (AID 1224844; calls by dose curve; further: nearly all actives have a fitted effect of over 50% in size; further: potency means the concentration at half of the fitted maximal effect)
Method in brief: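 Tox21 10K compounds were added to HRE-bla ME-180 cells (0.5% dialyzed FBS) and incubated 17 hrs at 37C; ATP-based CellTiter-Glo luminescence then reported cell viability in the same wells.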

[2] = qHTS assay to identify small molecule agonists of H2AX (AID 1224845; active means well fitted activation curve with a large enough effect in the signal ratio in the repeat runs, not every such curve was filed as active; the % refers to the signal ratio; further: potency means the concentration at half of the fitted maximal effect)
Method in brief: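 Wild-type CHO-K1 cells plated overnight, then exposed 3 hr at 37C to compounds at 15 concentrations (0.76% DMSO). Lysed, then HTRF anti-pH2AX(S139)-cryptate/anti-H2AX-d2 detection after 24 hr at room temperature; emissions 665 and 620 nm.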

[3] = qHTS assay to identify small molecule agonists of H2AX - cell viability counter screen (AID 1224847; calls by dose curve; further: top concentration of the series differs between compounds; nearly all actives have a fitted effect of over 30% in size)
Method in brief: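 Cells plated first: CHO-K1, 1000 per well in 10% FBS medium, incubated overnight at 37C. Then 15-point compound titration added (final DMSO 0.76%) for 3 hr. Finally CellTiter-Glo added and luminescence read.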

[4] = qHTS assay to identify small molecule agonists of the estrogen related receptor (ERR) signaling pathway from Tox21 library (AID 1224849; calls by dose curve; further: nearly all actives have a fitted effect of over 15% in size); conditions: ERR reporter cell line, ONE-Glo luciferase, 18 h
Method in brief: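 Agonist signal is luciferase luminescence from an ERR reporter cell line treated 18 h at 37 C with DMSO-dissolved compounds, read 30 min after ONE-Glo addition at room temperature.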

[5] = qHTS RealTime-Glo MT Cell Viability Assay in HepG2 cells - 24 hour (AID 1224867); further: nearly all actives have a fitted effect of over 50% in size; further: potency means the concentration at half of the fitted maximal effect
Method in brief: (§1)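 HepG2 suspension premixed with RealTime-Glo reagents is plated at 600 cells per well and left 5 h at 37 C/5% CO2. Compounds in DMSO then go in, and bioluminescence reflecting viable cell number is recorded over 40 h.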

[6] = qHTS RealTime-Glo MT Cell Viability Assay in HEK293 cells - 32 hour (AID 1224868); further: nearly all actives have a fitted effect of over 50% in size; further: potency means the concentration at half of the fitted maximal effect
Method in brief: (§2)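 Reads taken at 0, 8, 16, 24, 32 and 40 h from the same wells. HEK293 cells (600/well) carried RealTime-Glo reagents from seeding, with compound added after a 5 h settle at 37 C.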

[7] = A CellTox Green Cytotoxicity Assay to monitor cytotoxicity in HEK293 cells - 0 hour (AID 1224869); further: nearly all actives have a fitted effect of over 50% in size; further: potency means the concentration at half of the fitted maximal effect
Method in brief: (§3)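 Cytotoxicity was tracked continuously in HEK293 cells by a DNA-binding dye excluded from viable cells. Compounds were transferred in DMSO 5 h after seeding; fluorescence was recorded at intervals up to 40 h.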

[8] = qHTS RealTime-Glo MT Cell Viability Assay in HepG2 cells - 40 hour (AID 1224870); further: nearly all actives have a fitted effect of over 50% in size; further: potency means the concentration at half of the fitted maximal effect
Method in brief: (§4)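 HepG2 cells mixed with RealTime-Glo MT reagents (NanoLuc plus cell-permeant prosubstrate) were seeded at 600 cells/well, incubated 5 h at 37 C/5% CO2, then pinned with compounds in DMSO; nonlytic luminescence tracked viability during 40 h treatment.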

[9] = qHTS RealTime-Glo MT Cell Viability Assay in HEK293 cells - 16 hour (AID 1224872); further: nearly all actives have a fitted effect of over 50% in size; further: potency means the concentration at half of the fitted maximal effect
Method in brief: as §2

[10] = qHTS RealTime-Glo MT Cell Viability Assay in HepG2 cells - 8 hour (AID 1224873); further: nearly all actives have a fitted effect of over 55% in size; further: potency means the concentration at half of the fitted maximal effect
Method in brief: as §4

[11] = qHTS RealTime-Glo MT Cell Viability Assay in HEK293 cells - 40 hour (AID 1224874); conditions: RealTime-Glo luminescence; max response: stronger effect = lower value; further: nearly all actives have a fitted effect of over 50% in size; further: potency means the concentration at half of the fitted maximal effect
Method in brief: (§5)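 Nonlytic bioluminescent viability monitoring. HEK293 at 600 cells/well with reagent; 5 h settle; compound transfer by pintool; plates held at 37 C and read at set time points.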

[12] = A CellTox Green Cytotoxicity Assay to monitor cytotoxicity in HEK293 cells - 24 hour (AID 1224875); further: nearly all actives have a fitted effect of over 45% in size
Method in brief: as §3

[13] = A CellTox Green Cytotoxicity Assay to monitor cytotoxicity in HepG2 cells - 16 hour (AID 1224876); further: nearly all actives have a fitted effect of over 45% in size
Method in brief: (§6)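 Real-time, homogeneous cytotoxicity readout: dead-cell DNA staining by CellTox Green in HepG2 monolayers, fluorescence measured at timed intervals up to 40 h of continuous compound exposure.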

[14] = qHTS RealTime-Glo MT Cell Viability Assay in HepG2 cells - 32 hour (AID 1224877); further: nearly all actives have a fitted effect of over 55% in size; further: potency means the concentration at half of the fitted maximal effect
Method in brief: as §1

[15] = qHTS RealTime-Glo MT Cell Viability Assay in HEK293 cells - 0 hour (AID 1224880); further: nearly all actives have a fitted effect of over 45% in size; further: potency means the concentration at half of the fitted maximal effect
Method in brief: as §5

[16] = qHTS assay to identify small molecule agonists of the hypoxia (HIF-1) signaling pathway (AID 1224846; active means well fitted activation curve with a large enough effect in the signal ratio in the repeat runs, not every such curve was filed as active; the % refers to the signal ratio)
Method in brief: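 Steps: seed ME-180 HRE-bla cells (2,000/well, 0.5% dialyzed FBS); incubate 5 hrs at 37C; pin-transfer compounds or DMSO; incubate 17 hrs; add LiveBLAzer B/G substrate CCF4-AM; measure reporter activation by FRET.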

[17] = qHTS assay to identify small molecule antagonists of the estrogen related receptor (ERR) signaling pathway from Tox21 library (AID 1224848); further: nearly all actives have a fitted effect of over 50% in size; further: potency means the concentration at half of the fitted maximal effect
Method in brief: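 Cells: ERR line, 2,000/well; 6 h preincubation 37 C/5% CO2. Cpd in DMSO via pin tool; 18 h, 37 C. ONE-Glo, 30 min RT, luminescence.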

[18] = A CellTox Green Cytotoxicity Assay to monitor cytotoxicity in HEK293 cells - 40 hour (AID 1224871); further: nearly all actives have a fitted effect of over 45% in size; further: potency means the concentration at half of the fitted maximal effect
Method in brief: as §3

[19] = A CellTox Green Cytotoxicity Assay to monitor cytotoxicity in HepG2 cells - 24 hour (AID 1224878); further: nearly all actives have a fitted effect of over 45% in size
Method in brief: as §6

[20] = A CellTox Green Cytotoxicity Assay to monitor cytotoxicity in HepG2 cells - 40 hour (AID 1224879); further: nearly all actives have a fitted effect of over 40% in size
Method in brief: as §6
On the % scale 0 is the no-effect control and ±100 the full control effect.

Nc1ccc(C(=O)O)c(O)c1
inactive: Potency [1] | Potency [2] | Potency [3] | activity change, positive = activation ([4]; at 42.5 µM (top of the series)) -27.4% | Potency [5] | Potency [6] | Potency [7] | Potency [8] | Potency [9] | Potency [10] | max response [11] -4.05% | Potency [12] | Potency [13] | Potency [14] | Potency [15]

Cc1c(C)c([N+](=O)[O-])c(C(C)(C)C)c([N+](=O)[O-])c1C
inactive: Potency [1] | Potency [2] | Potency [16] | Potency [17] | activity change, positive = activation ([4]; at 92.4 µM (top of the series)) -6.21% | Potency [6] | Potency [7] | Potency [8] | Potency [18] | Potency [9] | Potency [10] | max response [11] -0.27% | Potency [12] | Potency [14] | Potency [19] | Potency [20] | Potency [15]

CC/C=C\CCCCCO
inactive: Potency [1] | Potency [16] | Potency [3] | Potency [17] | activity change, positive = activation ([4]; at 92.4 µM (top of the series)) 4.13% | Potency [5] | Potency [6] | Potency [7] | Potency [8] | Potency [18] | Potency [9] | Potency [10] | max response [11] 9.87% | Potency [12] | Potency [13] | Potency [14] | Potency [15]

COC(=O)c1ccccc1OC
inactive: Potency [1] | Potency [2] | Potency [16] | Potency [17] | activity change, positive = activation ([4]; at 92.4 µM (top of the series)) 0.916% | Potency [5] | Potency [6] | Potency [7] | Potency [8] | Potency [18] | Potency [9] | max response [11] 2.19% | Potency [12] | Potency [13] | Potency [14] | Potency [19] | Potency [20] | Potency [15]

O=C1NC(=O)[C@@H]2CC=CC[C@H]12
active: Potency [1] 19.5 µM
inactive: Potency [2] | Potency [3] | Potency [17] | activity change, positive = activation ([4]; at 92.4 µM (top of the series)) -12.4% | Potency [5] | Potency [6] | Potency [7] | Potency [8] | Potency [18] | Potency [9] | Potency [10] | Potency [12] | Potency [13] | Potency [14] | Potency [19]

CCCC(=O)OCOC(=O)C1=C(C)NC(C)=C(C(=O)OC)C1c1cccc(Cl)c1Cl (centres undefined)
inactive: Potency [1] | Potency [2] | Potency [16] | Potency [3] | Potency [6] | Potency [7] | Potency [8] | Potency [18] | Potency [9] | max response [11] 2.11% | Potency [12] | Potency [13] | Potency [14] | Potency [19] | Potency [20]
active: Potency [15] 9.52 µM

O=[N+]([O-])c1ccc(O)cc1C(F)(F)F
active: Potency [17] 6.11 µM | Potency [6] 34.7 µM
inactive: Potency [1] | Potency [2] | activity change, positive = activation ([4]; at 92.4 µM (top of the series)) -63.3% | Potency [5] | Potency [7] | Potency [18] | Potency [9] | Potency [12] | Potency [13] | Potency [19] | Potency [15]

Cc1cc(C(C)(C)C)cc(C)c1CC1=NCCN1
inactive: Potency [1] | Potency [2] | Potency [3] | Potency [17] | activity change, positive = activation ([4]; at 42.5 µM (top of the series)) -3.5% | Potency [5] | Potency [6] | Potency [7] | Potency [9] | Potency [10] | max response [11] -8.22% | Potency [12] | Potency [14] | Potency [19] | Potency [20] | Potency [15]

CCCCCCCCCCCC(=O)OCC(C)OC(=O)CCCCC(=O)O (centres undefined)
inactive: Potency [1] | Potency [2] | Potency [3] | Potency [17] | activity change, positive = activation ([4]; at 42.5 µM (top of the series)) -2.88% | Potency [5] | Potency [6] | Potency [7] | Potency [8] | Potency [18] | Potency [9] | Potency [10] | max response [11] 14.1% | Potency [12] | Potency [13] | Potency [14] | Potency [19] | Potency [20]

O=C(O)c1cc(-c2ccc(F)cc2F)ccc1O
inactive: Potency [1] | Potency [2] | Potency [16] | Potency [17] | activity change, positive = activation ([4]; at 42.5 µM (top of the series)) -14.2% | Potency [5] | Potency [6] | Potency [7] | Potency [8] | Potency [18] | Potency [9] | Potency [10] | max response [11] -1.84% | Potency [12] | Potency [13] | Potency [14] | Potency [19] | Potency [15]

CN(C)Cc1ccccc1O
inactive: Potency [1] | Potency [2] | Potency [16] | Potency [17] | activity change, positive = activation ([4]; at 92.4 µM (top of the series)) 0.52% | Potency [5] | Potency [6] | Potency [7] | Potency [8] | Potency [9] | Potency [10] | max response [11] 3.13% | Potency [13] | Potency [14] | Potency [19] | Potency [20] | Potency [15]

COc1cccc2c1C(=O)c1c(O)c3c(c(O)c1C2=O)C[C@@](O)(C(C)=O)C[C@@H]3O[C@H]1C[C@H](N)[C@H](O)[C@H](C)O1
inactive: Potency [3] | Potency [17] | activity change, positive = activation ([4]; at 42.5 µM (top of the series)) -0.62% | activity change, positive = activation ([4]; at 92.4 µM (top of the series)) -74.3% | Potency [19] | Potency [20] | Potency [15]
43.9 µM (active) and inactive: Potency [18]
553 nM (active) and inactive: Potency [1]
active: Potency [2] 39.1 nM | Potency [5] 24.7 µM | Potency [6] 69.6 nM and 3.4 nM | Potency [7] 43.9 µM | Potency [8] 19.6 µM | Potency [9] 6.2 µM and 151 nM | Potency [10] 49.3 µM | Potency [11] 62 nM and 3 nM | Potency [14] 22 µM

Reference: PubChem BioAssay (Tox21)
